These results are taken from the supplement of paper PMC10849652.

About 8,800 targets were measured; listed, in parts, are those with a hit and a random draw of the rest. About 0.5% of all pairs of compound and target were hits. Unmarked numbers belong to inactive results.

Sequence of UniProt P18031 (P18031 whole entry, looked up): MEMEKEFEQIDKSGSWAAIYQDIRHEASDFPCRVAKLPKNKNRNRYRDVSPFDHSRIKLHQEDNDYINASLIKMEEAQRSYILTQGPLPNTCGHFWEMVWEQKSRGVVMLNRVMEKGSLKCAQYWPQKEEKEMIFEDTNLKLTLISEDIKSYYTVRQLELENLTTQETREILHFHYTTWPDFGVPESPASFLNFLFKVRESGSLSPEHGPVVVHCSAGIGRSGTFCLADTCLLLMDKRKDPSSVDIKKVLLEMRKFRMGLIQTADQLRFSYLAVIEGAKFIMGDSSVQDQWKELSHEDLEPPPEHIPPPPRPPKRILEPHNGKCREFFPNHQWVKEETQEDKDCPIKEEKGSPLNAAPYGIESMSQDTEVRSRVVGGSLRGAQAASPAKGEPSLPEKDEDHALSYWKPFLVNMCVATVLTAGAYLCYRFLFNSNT
Sequence of UniProt Q01813 (Q01813 whole entry, looked up): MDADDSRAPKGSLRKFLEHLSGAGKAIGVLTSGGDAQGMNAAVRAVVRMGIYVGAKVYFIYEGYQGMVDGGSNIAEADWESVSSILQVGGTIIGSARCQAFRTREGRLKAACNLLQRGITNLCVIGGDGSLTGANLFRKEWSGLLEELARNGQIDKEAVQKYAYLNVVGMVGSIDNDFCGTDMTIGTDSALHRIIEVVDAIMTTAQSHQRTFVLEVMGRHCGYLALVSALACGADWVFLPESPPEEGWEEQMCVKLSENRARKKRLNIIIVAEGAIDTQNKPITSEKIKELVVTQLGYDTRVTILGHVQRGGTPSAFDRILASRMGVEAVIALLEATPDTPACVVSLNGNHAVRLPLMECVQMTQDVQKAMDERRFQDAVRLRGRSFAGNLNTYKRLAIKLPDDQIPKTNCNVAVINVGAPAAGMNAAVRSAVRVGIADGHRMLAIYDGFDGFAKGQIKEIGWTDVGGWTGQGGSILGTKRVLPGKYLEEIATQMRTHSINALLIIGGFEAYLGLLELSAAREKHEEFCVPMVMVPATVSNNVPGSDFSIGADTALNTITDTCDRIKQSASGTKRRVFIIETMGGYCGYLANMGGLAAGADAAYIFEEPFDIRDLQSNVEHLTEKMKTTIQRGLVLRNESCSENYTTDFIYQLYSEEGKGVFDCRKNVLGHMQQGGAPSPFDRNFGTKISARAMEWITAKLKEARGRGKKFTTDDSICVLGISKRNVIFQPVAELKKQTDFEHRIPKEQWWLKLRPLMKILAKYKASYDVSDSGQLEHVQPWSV
Sequence of UniProt Q9BUL8 (Q9BUL8 whole entry, looked up): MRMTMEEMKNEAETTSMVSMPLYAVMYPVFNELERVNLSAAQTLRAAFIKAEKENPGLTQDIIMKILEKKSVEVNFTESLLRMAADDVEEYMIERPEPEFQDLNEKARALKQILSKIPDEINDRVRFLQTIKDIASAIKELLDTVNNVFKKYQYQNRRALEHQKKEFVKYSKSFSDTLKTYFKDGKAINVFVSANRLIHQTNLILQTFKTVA
Sequence of UniProt P17706 (P17706 whole entry, looked up): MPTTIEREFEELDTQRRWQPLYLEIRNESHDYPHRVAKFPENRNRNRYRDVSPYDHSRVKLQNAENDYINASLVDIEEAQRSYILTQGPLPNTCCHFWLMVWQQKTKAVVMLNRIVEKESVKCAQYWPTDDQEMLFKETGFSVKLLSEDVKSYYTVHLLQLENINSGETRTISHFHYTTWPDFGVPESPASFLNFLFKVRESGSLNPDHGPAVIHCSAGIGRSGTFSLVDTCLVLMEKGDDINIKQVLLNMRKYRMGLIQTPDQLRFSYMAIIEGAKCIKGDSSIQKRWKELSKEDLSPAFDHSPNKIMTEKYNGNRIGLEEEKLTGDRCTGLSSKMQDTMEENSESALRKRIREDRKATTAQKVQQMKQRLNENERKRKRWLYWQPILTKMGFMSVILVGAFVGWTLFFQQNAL
Sequence of UniProt Q9HBH1 (Q9HBH1 whole entry, looked up): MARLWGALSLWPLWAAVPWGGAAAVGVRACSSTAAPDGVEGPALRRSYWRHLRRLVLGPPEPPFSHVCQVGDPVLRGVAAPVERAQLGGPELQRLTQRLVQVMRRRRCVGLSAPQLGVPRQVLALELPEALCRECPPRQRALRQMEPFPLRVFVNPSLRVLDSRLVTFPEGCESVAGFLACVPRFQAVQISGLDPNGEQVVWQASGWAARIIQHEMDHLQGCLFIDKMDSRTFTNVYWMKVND
Sequence of UniProt P15735 (P15735 whole entry, looked up): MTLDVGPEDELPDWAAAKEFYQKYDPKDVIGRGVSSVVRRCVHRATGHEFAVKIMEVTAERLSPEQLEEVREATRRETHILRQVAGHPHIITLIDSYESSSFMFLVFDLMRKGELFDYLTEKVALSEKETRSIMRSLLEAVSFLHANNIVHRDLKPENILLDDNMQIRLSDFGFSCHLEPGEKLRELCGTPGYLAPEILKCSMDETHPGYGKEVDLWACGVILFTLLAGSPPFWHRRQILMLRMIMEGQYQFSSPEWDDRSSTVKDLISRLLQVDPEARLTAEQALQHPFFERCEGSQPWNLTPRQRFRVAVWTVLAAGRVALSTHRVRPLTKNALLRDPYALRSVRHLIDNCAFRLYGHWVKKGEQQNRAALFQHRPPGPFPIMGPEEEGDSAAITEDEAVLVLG
Sequence of UniProt Q6P996 (Q6P996 whole entry, looked up): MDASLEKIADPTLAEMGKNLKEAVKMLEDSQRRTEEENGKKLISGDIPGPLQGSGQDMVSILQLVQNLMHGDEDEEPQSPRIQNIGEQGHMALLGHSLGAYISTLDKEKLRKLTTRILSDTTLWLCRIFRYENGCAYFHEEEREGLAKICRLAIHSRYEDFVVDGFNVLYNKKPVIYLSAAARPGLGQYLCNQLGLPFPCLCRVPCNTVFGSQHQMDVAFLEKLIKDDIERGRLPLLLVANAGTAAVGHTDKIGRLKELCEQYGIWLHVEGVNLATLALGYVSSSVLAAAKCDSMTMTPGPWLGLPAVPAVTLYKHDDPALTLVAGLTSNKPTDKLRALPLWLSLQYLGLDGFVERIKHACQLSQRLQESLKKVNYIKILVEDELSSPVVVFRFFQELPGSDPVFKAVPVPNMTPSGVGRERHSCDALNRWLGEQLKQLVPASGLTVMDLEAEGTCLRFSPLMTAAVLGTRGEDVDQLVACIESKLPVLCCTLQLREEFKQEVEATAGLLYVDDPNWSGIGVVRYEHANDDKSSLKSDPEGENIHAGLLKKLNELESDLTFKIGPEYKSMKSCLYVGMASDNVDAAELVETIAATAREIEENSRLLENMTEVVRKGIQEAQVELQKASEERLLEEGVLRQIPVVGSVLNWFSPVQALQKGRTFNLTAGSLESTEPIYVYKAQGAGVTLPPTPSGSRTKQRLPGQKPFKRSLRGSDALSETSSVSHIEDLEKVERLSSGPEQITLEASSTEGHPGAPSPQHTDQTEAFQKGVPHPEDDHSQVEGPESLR
Sequence of UniProt Q99541 (Q99541 whole entry, looked up): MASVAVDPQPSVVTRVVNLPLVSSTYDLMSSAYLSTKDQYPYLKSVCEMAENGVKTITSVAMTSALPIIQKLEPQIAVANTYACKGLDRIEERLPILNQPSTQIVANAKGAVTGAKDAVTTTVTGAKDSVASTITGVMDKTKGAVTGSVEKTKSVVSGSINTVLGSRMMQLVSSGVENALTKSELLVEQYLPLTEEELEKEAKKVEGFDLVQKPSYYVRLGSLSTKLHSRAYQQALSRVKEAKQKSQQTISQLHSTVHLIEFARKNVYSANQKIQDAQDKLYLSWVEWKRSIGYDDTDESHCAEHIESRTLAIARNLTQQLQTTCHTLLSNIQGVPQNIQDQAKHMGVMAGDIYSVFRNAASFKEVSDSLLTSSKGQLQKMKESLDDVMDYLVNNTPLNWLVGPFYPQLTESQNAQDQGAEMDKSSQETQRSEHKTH
Sequence of UniProt O00408 (O00408 whole entry, looked up): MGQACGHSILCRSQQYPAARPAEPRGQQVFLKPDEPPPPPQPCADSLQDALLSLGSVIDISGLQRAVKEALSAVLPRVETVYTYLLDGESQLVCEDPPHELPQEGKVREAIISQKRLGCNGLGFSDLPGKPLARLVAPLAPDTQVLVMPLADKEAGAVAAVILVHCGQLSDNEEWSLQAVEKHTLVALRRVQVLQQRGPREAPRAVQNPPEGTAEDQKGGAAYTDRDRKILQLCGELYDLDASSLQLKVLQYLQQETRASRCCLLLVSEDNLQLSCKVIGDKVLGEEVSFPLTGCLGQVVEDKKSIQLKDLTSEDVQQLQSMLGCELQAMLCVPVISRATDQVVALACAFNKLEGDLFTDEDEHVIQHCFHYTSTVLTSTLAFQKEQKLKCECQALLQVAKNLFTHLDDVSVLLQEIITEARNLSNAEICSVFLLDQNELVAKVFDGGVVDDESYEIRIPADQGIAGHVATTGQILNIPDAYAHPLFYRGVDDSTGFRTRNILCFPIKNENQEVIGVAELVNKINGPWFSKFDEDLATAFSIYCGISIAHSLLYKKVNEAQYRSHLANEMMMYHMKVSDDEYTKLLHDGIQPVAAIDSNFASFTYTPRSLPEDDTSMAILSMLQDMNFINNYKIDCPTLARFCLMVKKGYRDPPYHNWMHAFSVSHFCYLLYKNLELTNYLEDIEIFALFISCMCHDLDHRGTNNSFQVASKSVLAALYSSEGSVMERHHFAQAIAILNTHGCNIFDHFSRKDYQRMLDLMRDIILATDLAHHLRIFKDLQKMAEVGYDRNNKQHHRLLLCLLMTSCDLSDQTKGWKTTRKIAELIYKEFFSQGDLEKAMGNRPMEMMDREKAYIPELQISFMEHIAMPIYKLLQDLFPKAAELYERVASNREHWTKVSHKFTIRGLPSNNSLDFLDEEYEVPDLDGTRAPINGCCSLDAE
Sequence of UniProt Q93096 (Q93096 whole entry, looked up): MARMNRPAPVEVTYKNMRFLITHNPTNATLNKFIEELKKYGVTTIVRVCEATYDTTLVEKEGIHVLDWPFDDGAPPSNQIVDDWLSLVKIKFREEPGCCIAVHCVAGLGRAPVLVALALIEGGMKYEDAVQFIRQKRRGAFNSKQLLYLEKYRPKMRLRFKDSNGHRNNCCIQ
Sequence of UniProt Q96I23 (Q96I23 whole entry, looked up): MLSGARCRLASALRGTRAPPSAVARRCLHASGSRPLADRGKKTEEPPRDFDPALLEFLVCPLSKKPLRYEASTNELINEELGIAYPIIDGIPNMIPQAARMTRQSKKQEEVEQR

Compound in one assay: COc1cc(Nc2ncc3c(n2)-c2ccc(Cl)cc2C(c2c(F)cccc2OC)=NC3)ccc1C(=O)O [alisertib]
In words: log2 fold change, soluble protein after heating vs DMSO (PISA); higher = thermal stabilisation; K562 lysate, 10 uM; active = over 0.2 and 3.5 SD of the protein, either way, in both replicates (recomputed). In a few lines: (§1)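 The values are log-two fold changes in thermal stability compared with solvent controls and come from duplicates. They were obtained by TMTpro 16plex LC-MS/MS, with channel sums equalised, on the supernatant after 21,000xg for 90 min. That supernatant came from crude K562 extract at 1 mg/mL protein treated with 10 μM compound for 30 min, heated for 3 min across 48°C-58°C, pooled and brought to 0.5% NP-40 at 4°C.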
Consider PDCD10 (UniProt Q9BUL8), for which the log2 fold change is 0.01.

As for PGPEP1 (UniProt Q9NXJ5), the log2 fold change was -0.045.

With PRIM1 (UniProt P49642), the log2 fold change is -0.054.

For PPP1R8 (UniProt Q12972), the log2 fold change is 0.022.

For the target PELO (UniProt Q9BRX2), the log2 fold change was 0.008.

In the case of PDCD6IP isoform 2 (UniProt Q8WUM4), the log2 fold change was 0.014.

Consider PTGES2 (UniProt Q9H7Z7), for which the log2 fold change is -0.026.

Turning to PYURF (UniProt Q96I23), the log2 fold change was 0.007.

On to PMPCA (UniProt Q10713), for which the log2 fold change was -0.03.

Turning to POLA1 (UniProt P09884), the log2 fold change was -0.013.

As for PHKG2 (UniProt P15735), the log2 fold change was -0.045.

Regarding PRKACB isoform 2 (UniProt P22694), the log2 fold change is 0.

On to POLB (UniProt P06746), for which the log2 fold change is 0.015.

In the case of PTPN1 (UniProt P18031), the log2 fold change is 0.005.

In the case of PRPH isoform 2 (UniProt P41219), the log2 fold change is -0.012.

Turning to PKN1 isoform 2 (UniProt Q16512), the log2 fold change is -0.009.

For the target PPP4R2 (UniProt Q9NY27), the log2 fold change is -0.058.

PEF1 (UniProt Q9UBV8): the log2 fold change was -0.017.

For the target PXMP4 (UniProt Q9Y6I8), the log2 fold change was -0.039.

For POLR3E (UniProt Q9NVU0), the log2 fold change was 0.024.

As to PRKRA (UniProt O75569), the log2 fold change is -0.019.

Take PTK2 (UniProt Q05397): the log2 fold change is 0.17.

On to PLIN2 (UniProt Q99541), for which the log2 fold change was 0.044.

As to PHACTR4 isoform 2 (UniProt Q8IZ21), the log2 fold change is -0.019.

Regarding PTGR2 (UniProt Q8N8N7), the log2 fold change was 0.014.

On to PRMT5 (UniProt O14744), for which the log2 fold change is 0.

For the target PCYT1B (UniProt Q9Y5K3), the log2 fold change was 0.033.

Turning to POC5 (UniProt Q8NA72), the log2 fold change was -0.018.

For the target PFKP (UniProt Q01813), the log2 fold change was -0.004.

PDF (UniProt Q9HBH1): the log2 fold change is 0.048.

As to PYCR2 (UniProt Q96C36), the log2 fold change is 0.013.

For the target PDE2A (UniProt O00408), the log2 fold change was 0.014.

Regarding PRKACA (UniProt P17612), the log2 fold change was 0.027.

As for PTPN2 (UniProt P17706), the log2 fold change is 0.052.

PPFIA2 (UniProt O75334): the log2 fold change was -0.007.

In the case of PTP4A1 (UniProt Q93096), the log2 fold change is -0.056.

On to PDXDC1 (UniProt Q6P996), for which the log2 fold change was 0.049.

On to PRKCSH isoform 2 (UniProt P14314), for which the log2 fold change is -0.079.

On to POLD3 (UniProt Q15054), for which the log2 fold change was -0.025.

Compound in the next assay: COc1cc2nc(-c3cc(F)ccc3O)nc(N[C@@H]3CNC[C@H]3C(C)(C)O)c2cc1OC
The assay is described as above. In a few lines: as §1
For PDCD10 (UniProt Q9BUL8), the log2 fold change was 0.05.

As to PGPEP1 (UniProt Q9NXJ5), the log2 fold change was 0.01.

Take PRIM1 (UniProt P49642): the log2 fold change was -0.019.

In the case of PPP1R8 (UniProt Q12972), the log2 fold change was -0.012.

PELO (UniProt Q9BRX2): the log2 fold change is 0.006.

Take PDCD6IP isoform 2 (UniProt Q8WUM4): the log2 fold change was 0.003.

Consider PTGES2 (UniProt Q9H7Z7), for which the log2 fold change is -0.248.

In the case of PYURF (UniProt Q96I23), the log2 fold change is -0.007.

For PMPCA (UniProt Q10713), the log2 fold change is 0.003.

Turning to POLA1 (UniProt P09884), the log2 fold change is 0.014.

Consider PHKG2 (UniProt P15735), for which the log2 fold change is 0.192.

Take PRKACB isoform 2 (UniProt P22694): the log2 fold change was 0.51 (active).

Turning to POLB (UniProt P06746), the log2 fold change is 0.

Consider PTPN1 (UniProt P18031), for which the log2 fold change was 0.047.

As to PRPH isoform 2 (UniProt P41219), the log2 fold change was -0.028.

For the target PKN1 isoform 2 (UniProt Q16512), the log2 fold change was -0.1.

In the case of PPP4R2 (UniProt Q9NY27), the log2 fold change was -0.002.

For the target PEF1 (UniProt Q9UBV8), the log2 fold change is 0.029.

Turning to PXMP4 (UniProt Q9Y6I8), the log2 fold change is -0.009.

Regarding POLR3E (UniProt Q9NVU0), the log2 fold change was -0.003.

As for PRKRA (UniProt O75569), the log2 fold change was -0.004.

With PTK2 (UniProt Q05397), the log2 fold change is 0.113.

Consider PLIN2 (UniProt Q99541), for which the log2 fold change is -0.071.

PHACTR4 isoform 2 (UniProt Q8IZ21): the log2 fold change is 0.004.

Consider PTGR2 (UniProt Q8N8N7), for which the log2 fold change was 0.004.

Take PRMT5 (UniProt O14744): the log2 fold change is 0.011.

In the case of PCYT1B (UniProt Q9Y5K3), the log2 fold change was -0.02.

For POC5 (UniProt Q8NA72), the log2 fold change is -0.009.

As for PFKP (UniProt Q01813), the log2 fold change was 0.009.

As for PDF (UniProt Q9HBH1), the log2 fold change is -0.181.

Consider PYCR2 (UniProt Q96C36), for which the log2 fold change was -0.001.

In the case of PDE2A (UniProt O00408), the log2 fold change was 0.048.

Consider PRKACA (UniProt P17612), for which the log2 fold change is 0.558 (active).

PTPN2 (UniProt P17706): the log2 fold change was -0.006.

PPFIA2 (UniProt O75334): the log2 fold change is 0.012.

PTP4A1 (UniProt Q93096): the log2 fold change was -0.015.

Turning to PDXDC1 (UniProt Q6P996), the log2 fold change is -0.006.

As for PRKCSH isoform 2 (UniProt P14314), the log2 fold change was -0.042.

In the case of POLD3 (UniProt Q15054), the log2 fold change was 0.007.
